Experiment [1] can be described thus: NCI Yeast Anticancer Drug Screen. Data for the rad50 strain (AID 155).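 Also: 0% = growth of vehicle-only cultures of the same strain.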 The conditions noted are these: S. cerevisiae rad50 strain growth inhibition; at 50.0 µM; hits give high values. An outline of the steps: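 Inhibition values express reduced yeast growth in compound-treated cultures relative to vehicle-treated controls.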
The nature of experiment [2]: NCI Yeast Anticancer Drug Screen. Data for the mec2-1 strain (AID 157). The following applies: S. cerevisiae mec2-1 strain, at 50.0 µM, hits give high values. An outline of the steps: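 Growth inhibition is read against vehicle-treated controls after compound exposure of the mec2-1 yeast strain, which is defective in DNA damage repair or cell cycle control.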
Experiment [3] in a line: NCI Yeast Anticancer Drug Screen. Data for the sgs1 mgt1 strain (AID 161).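 Also: 0% = growth of cultures given vehicle only.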 The following applies: S. cerevisiae sgs1 mgt1 strain, at 50.0 µM, hits give high values. An outline of the steps: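 Percent growth inhibition was derived by comparing compound-exposed mutant yeast with vehicle-exposed cultures. The strain carries alterations in DNA damage repair.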
Experiment [4] in a line: NCI Yeast Anticancer Drug Screen. Data for the cln2 rad14 strain (AID 165).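 Also: 0% = growth equal to vehicle treated cultures.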 The conditions noted are these: S. cerevisiae cln2 rad14 strain, at 50.0 µM, hits give high values. An outline of the steps:
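Growth inhibition, relative to vehicle-treated controls, is the read-out. The test organism is a yeast strain with defined genetic alterations, cln2 rad14.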

Experiment [5] in a line: NCI Yeast Anticancer Drug Screen. Data for the bub3 strain (AID 167). The conditions noted are these: S. cerevisiae bub3 mutant strain, at 50.0 µM, hits give high values. The essentials:
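Steps: expose the mutant yeast strain to compound; grow alongside vehicle-treated cultures; measure growth; express inhibition against the vehicle cultures.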

Experiment [6] in a line: NCI Yeast Anticancer Drug Screen. Data for the mlh1 rad18 strain (AID 175). The following applies: S. cerevisiae mlh1 rad18 strain growth inhibition; at 50.0 µM; hits give high values. The essentials: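 Cells of a genetically altered yeast strain, deficient in DNA damage repair, were treated with compound. Their growth was then compared with that of vehicle-treated cultures to give inhibition.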

The panel holds about 79,000 compounds, 15% with a hit somewhere; the sample as a whole holds those more often. Values without a mark were called inactive. Active and inactive are the calls of the source. Rule as the data show it: active = growth inhibition above about 70%; inactive = the rest.

Regarding `O=C(O)c1ncnn1-c1ccccc1`, the growth inhibition was 4.7% in experiment [1]; 18.9% in experiment [2]; 17.4% in experiment [3]; -5.95% in experiment [4]; 18.8% in experiment [5]; 1.55% in experiment [6].

Regarding `CNC1C(=O)C(C)C(O)(C(CC(C)C(O)/C=C/C=C/CNC(=O)C(C)(C)C(O)\C(C)=C/C=C\C=C\Cc2cnc(C)o2)OC)C12C(=O)OC2COC` (stereo not given) (tested in a mixture with another compound), the growth inhibition is 2.6% in experiment [1]; -22.1% in experiment [2]; -7.75% in experiment [3]; 2.95% in experiment [4]; 12.9% in experiment [5]; 6.35% in experiment [6].

As to `CCOc1cc[n+]([O-])cc1C`, the growth inhibition in experiment [1] is -15.7%; in experiment [2] it was -9.6%; in experiment [3] it was 1.45%; in experiment [4], -8.2%; in experiment [5] it was -3.75%; in experiment [6] it was 13.1%.

Regarding `Clc1ccc(NC2=NCCN=C(Nc3ccc(Cl)c(Cl)c3)SS2)cc1Cl`, the growth inhibition in experiment [1] was -26.9%; in experiment [2], -21.4%; in experiment [3], -14.7%; in experiment [4], -14.1%; in experiment [5], -28.1%; in experiment [6], -33.6%.

For `N#CCOc1ccc(Cl)cc1`, the growth inhibition in experiment [1] was -10.7%; in experiment [2], -16.2%; in experiment [3], -13.1%; in experiment [4] it was -53.2%; in experiment [5], 1.8%; in experiment [6] it was -3.65%.

In the case of `O=c1c(SCc2ccc(Br)cc2)c(SCc2ccc(Br)cc2)cnn1-c1ccccc1`, the growth inhibition was 22.3% in experiment [1]; 4.65% in experiment [2]; 13.8% in experiment [3]; 34% in experiment [4]; 13.4% in experiment [5]; 14.8% in experiment [6].

Consider `O=C1NC(c2ccccc2Cl)Nc2ccccc21` (stereo not given), for which the growth inhibition in experiment [1] is -1.1%; in experiment [2] it was 4.1%; in experiment [3], 5.65%; in experiment [4] it was -32.1%; in experiment [5], 5.45%; in experiment [6] it was -27.1%.

With `Cc1ccc2c(c1)c1ccc3c(c1n2C)C(=O)C=CC3=O`, the growth inhibition is 3.25% in experiment [1]; 30.7% in experiment [2]; 74.8% (active) in experiment [3]; 2.55% in experiment [4]; 62.6% in experiment [5]; 74% (active) in experiment [6].

On to `COc1nc(SC)nc2c1cnn2C1OC(C(O)CO)C(OC)C1O` (stereo not given), for which the growth inhibition in experiment [1] is 4.85%; in experiment [2], -1.7%; in experiment [3], 3.35%; in experiment [4] it was 9.95%; in experiment [5] it was -4.6%; in experiment [6], 16.3%.

On to `O=C(c1ccc(OC(=O)c2ccccc2O)cc1)c1ccc(OC(=O)c2ccccc2O)cc1`, for which the growth inhibition is 27.6% in experiment [1]; 6.75% in experiment [2]; 29.3% in experiment [3]; -100% in experiment [4]; 8.3% in experiment [5]; 15.9% in experiment [6].

`CC1(CBr)COC(c2ccccc2)(C2CCCCC2)OC1` (stereo not given): the growth inhibition is -1.9% in experiment [1]; -14.8% in experiment [2]; -5.55% in experiment [3]; -1.9% in experiment [4]; -13.7% in experiment [5]; 23.7% in experiment [6].

On to `COc1ccc(Cc2cc3c(cc2OCC(=O)N2CCOCC2)OCO3)cc1`, for which the growth inhibition was -3.25% in experiment [1]; -9.5% in experiment [2]; -4.25% in experiment [3]; -37.7% in experiment [4]; 20.4% in experiment [5]; -3.3% in experiment [6].

As to `OCC(O)C1OC(n2cnc3c(=S)nc[nH]c32)C(O)C1O` (stereo not given), the growth inhibition in experiment [1] is 2.85%; in experiment [2] it was -6.75%; in experiment [3], -3.8%; in experiment [4] it was -42.8%; in experiment [5] it was -6.5%; in experiment [6], -10.6%.

On to `C#CCC[N+](C)(C)C`, for which the growth inhibition is -0.75% in experiment [1]; -12.5% in experiment [2]; -5.2% in experiment [3]; 11.2% in experiment [4]; -7.45% in experiment [5]; 4.55% in experiment [6].

As for `Nc1ccc(C(=O)OCCN2CCN(CCOC(=O)c3ccc(N)cc3)CC2)cc1`, the growth inhibition in experiment [1] was 28.9%; in experiment [2] it was 13.4%; in experiment [3] it was 12.6%; in experiment [4] it was 16.2%; in experiment [5], 1.6%; in experiment [6], 28.4%.

With `Cc1ccc(C)c(NC(=O)Nc2cccc(Cl)c2)c1`, the growth inhibition in experiment [1] is -6.1%; in experiment [2], 21.2%; in experiment [3], -5.85%; in experiment [4], -4.95%; in experiment [5], 9.4%; in experiment [6] it was -7.65%.

Regarding `COc1ccc2nc3cc(Cl)ccc3c(NCCCNCCCNc3c4ccc(Cl)cc4nc4ccc(OC)cc34)c2c1`, the growth inhibition in experiment [1] is -10.3%; in experiment [2], -16.5%; in experiment [3], -9.1%; in experiment [4], 3.5%; in experiment [5], -6%; in experiment [6], -23.1%.

Turning to `COc1ccc(-c2ccc(Cc3ccc(-c4ccc(OC)cc4)o3)o2)cc1`, the growth inhibition in experiment [1] was 4.35%; in experiment [2] it was -0.35%; in experiment [3] it was 6.7%; in experiment [4] it was -72.7%; in experiment [5], -6.4%; in experiment [6], 1%.

With `C/C(=N\Nc1ccccc1Br)c1cccc(/C(C)=N/Nc2ccccc2Br)n1`, the growth inhibition was -21.6% in experiment [1]; -1.55% in experiment [2]; -6.1% in experiment [3]; -11.6% in experiment [4]; 2.75% in experiment [5]; 6.2% in experiment [6].

With `CCCC(=O)C(C)C(=O)CC` (stereo not given), the growth inhibition was -52.1% in experiment [1]; -26.9% in experiment [2]; -15.7% in experiment [3]; 4.3% in experiment [4]; -6.8% in experiment [5]; 0.5% in experiment [6].

Source of the values: PubChem BioAssay (NCI).
